Among the data in PubChem BioAssay AID652062 (Broad Institute, 2013) are activity change, negative = inhibition values, retold here.

Among all 1,400 compounds or so, about 1,100 (79%) were called active.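 How the source made its calls: active means fitted half-maximal concentration of a falling signal no higher than twice the top valid dose in every test run; inconclusive means runs disagree, or flat partial inhibition, or poor fit; inactive means every run inactive: flat, wrong direction, or potency beyond limit.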 So high a share suggests a set chosen from earlier hits. Only a sample is shown. Potency and affinity values are given separately.

A short description of this test: inhibitors of clade B AD8 Env fusion, dose response, cell-based, cherry-pick (AID 652062). The note with it: HeLa-AD8 Env / CEM-CCR5 cell fusion, luciferase; at 35 µM (top of the series) unless noted.
As for `COc1ccc(S(=O)(=O)N(C)C[C@@H]2Oc3ccc(NC(=O)C4CCCCC4)cc3CC(=O)N([C@@H](C)CO)C[C@@H]2C)cc1`, the activity change, negative = inhibition worked out at 5.28% [at 16 µM]. Consider `O=C(N[C@@H]1CC[C@H](CCNS(=O)(=O)c2ccc(F)cc2)O[C@@H]1CO)C1CC1`, for which the activity change, negative = inhibition came to 21.6%. `COc1cc2c(cc1OC)C(=O)N1[C@H]3c4cc(Cl)ccc4OC[C@@H]3[C@H](c3ccccc3)[C@]1(C)C(=O)N2`: the activity change, negative = inhibition is -26.3%. For the molecule `C[C@@]12C(=O)N(Cc3ccco3)CC(=O)N1[C@H]1c3ccccc3OC[C@@H]1[C@@H]2c1ccccc1`, the activity change, negative = inhibition came to 2.22%. As to `C[C@H]1NC(=O)[C@@]2(C)[C@H](c3ccccc3)[C@H]3COc4ccccc4[C@@H]3N2C1=O`, the activity change, negative = inhibition was 80.3%.

Take `Cc1cc(Cl)ccc1OCC(=O)NNC(=O)C1CSC2(C)CCC(=O)N12` (stereo unspecified): the activity change, negative = inhibition is 1.11%.

As for `COc1ccc([Si](C)(C)[C@H]2[C@H](CCO)O[C@@]3(C(=O)N(Cc4cccc(N5CCOC5=O)c4)c4ccccc43)[C@@H]2C)cc1`, the activity change, negative = inhibition was 108%.

For the molecule `COc1ccc(S(=O)(=O)N2CCCCC2)cc1NC(=O)CCCOc1ccc(C)cc1`, the activity change, negative = inhibition turned out to be 3.18%.

As for `COc1ccc(S(=O)(=O)N2CCCCC2)cc1NC(=O)CN(Cc1ccco1)Cc1ccco1`, the activity change, negative = inhibition was -14.6%. As for `CCCCCCOc1ccc(OC(=O)c2ccncc2)cc1`, the figure is -6.3%; as for `COc1ccc(-c2c(C)nn3c(C(F)(F)F)cc(C)nc23)cc1`, 123%.

`O=C(COC(=O)c1cc(S(=O)(=O)N2CCOCC2)ccc1O)NCc1ccc2c(c1)OCO2`: the activity change, negative = inhibition stood at 28.5%. As for `CC(=O)Nc1ccc(C(=O)OCC(=O)NC(=O)NCc2ccccc2)cc1`, the figure is 16.9%. For the molecule `CSc1ncccc1C(=O)OCC(=O)Nc1ccc(C)c(S(=O)(=O)N2CCOCC2)c1`, the activity change, negative = inhibition was -12.3% [at 16 µM]. `CCCC(=O)Nc1ccc2c(c1)OC[C@H](C)N(C(=O)CN(C)C)C[C@@H](C)[C@H](OC)CN(C)C2=O`: the activity change, negative = inhibition is -2.16%. In the case of `COCC(=O)Nc1ccc2c(c1)C(=O)N(C)C[C@@H](OC)[C@H](C)CN(C(C)=O)[C@H](C)CO2`, the activity change, negative = inhibition was determined as 28.2%. Regarding `CO[C@H]1CN(C)C(=O)c2cc(NC(=O)c3ccc(F)cc3)ccc2OC[C@H](C)N(C(=O)CN(C)C)C[C@@H]1C`, the activity change, negative = inhibition worked out at 6.3%. Regarding `CO[C@H]1CN(C)C(=O)c2ccc(NC(=O)Nc3cccc(F)c3)cc2OC[C@@H](C)N(C(C)=O)C[C@H]1C`, the activity change, negative = inhibition was determined as 72.4%. Turning to `CO[C@H]1CN(C)C(=O)c2ccc(NC(=O)Nc3cccc(F)c3)cc2OC[C@H](C)NC[C@H]1C`, the activity change, negative = inhibition was 25.2%. To `CCc1ccc(C(=O)CN2C(=O)NC(C)(c3ccc(C)cc3)C2=O)cc1` (stereo unspecified) belongs -27.5%; to `COc1cccc(S(=O)(=O)N(C)C[C@H]2Oc3cc(C4=CCCC4)ccc3S(=O)(=O)N([C@H](C)CO)C[C@@H]2C)c1`, 27.1%.
